The supplement of paper PMC10849652
The full data set covers some 7,900 targets. This sample favours those with a hit. About 0.6% of all pairs of compound and target were hits.

Columns and labels:
Assay in all cases: log2 fold change, soluble protein after heating vs DMSO (PISA); higher = thermal stabilisation; K562 cells, 10 uM, 30 min; active = over 0.2 and 3.5 SD of the protein, either way, in both replicates (recomputed)
[1] = compound: COC1=CC=C(C=C1)CN2C=CC3=C2C=C(C=C3)C(=O)NO
Summary of the method: (§1)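 For each measurement, 10 μM compound was applied for 30 min to K562 cells at 2×10^6 cells/mL. Aliquots were heated for 3 min across 48°C-58°C, pooled, and extracted in PBS with 0.5% NP-40 at 4°C; the supernatant after 21,000xg for 90 min was soluble protein. This was quantified by TMTpro 16plex LC-MS/MS with channel sums equalised, and thermal stability was reported relative to control samples from duplicates, on a log2 fold-change scale.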

[2] = compound: CON(C)C(=O)N1N=C(c2cc(F)ccc2F)S[C@@]1(CCCN)c1ccccc1 [filanesib]
Summary of the method: as §1

[3] = compound: CO[C@H]1C[C@@H]2CC[C@@H](C)[C@@](O)(O2)C(=O)C(=O)N2CCCC[C@H]2C(=O)O[C@H]([C@H](C)C[C@@H]2CC[C@H](n3cnnn3)[C@H](OC)C2)CC(=O)[C@H](C)/C=C(\C)[C@@H](O)[C@@H](OC)C(=O)[C@H](C)C[C@H](C)/C=C/C=C/C=C/1C [zotarolimus]
Summary of the method: as §1

[4] = compound: COc1cc(C(=O)O)ccc1NC(=O)[C@@H]1N[C@@H](CC(C)(C)C)[C@](C#N)(c2ccc(Cl)cc2F)[C@H]1c1cccc(Cl)c1F [idasanutlin]
Summary of the method: as §1

[5] = compound: COc1cc(Nc2ncc3c(n2)-c2ccc(Cl)cc2C(c2c(F)cccc2OC)=NC3)ccc1C(=O)O [alisertib]
Summary of the method: as §1

[6] = compound: COc1cc2nc(-c3cc(F)ccc3O)nc(N[C@@H]3CNC[C@H]3C(C)(C)O)c2cc1OC
Summary of the method: as §1

[7] = compound: COc1cc2ncnc(Nc3ccc(F)c(Cl)c3)c2cc1OCCCN1CCOCC1 [gefitinib]
Summary of the method: as §1

[8] = compound: COc1cccc2cc(-c3nc([C@H]4CC[C@H](C(=O)O)CC4)n4ncnc(N)c34)[nH]c12
Summary of the method: as §1

[9] = compound: CS(=O)(=O)CCNCc1ccc(-c2ccc3ncnc(Nc4ccc(OCc5cccc(F)c5)c(Cl)c4)c3c2)o1 [lapatinib]
Summary of the method: as §1

[10] = compound: CS(=O)(=O)N1CCN(Cc2cc3nc(-c4cccc5[nH]ncc45)nc(N4CCOCC4)c3s2)CC1 [pictilisib]
Summary of the method: as §1

[11] = compound: CS(=O)(=O)c1ccc(-c2cnc(N)c(C(=O)Nc3ccccc3)n2)cc1
Summary of the method: as §1

[12] = compound: C[C@@H](Oc1cc(-c2cnn(C3CCNCC3)c2)cnc1N)c1c(Cl)ccc(F)c1Cl [crizotinib]
Summary of the method: as §1

[13] = compound: C[C@@H]1COCCN1C2=NC(=NC(=C2)C3(CC3)S(=O)(=O)C)C4=C5C=CNC5=CC=C4
Summary of the method: as §1

[14] = compound: C[C@H](C1=CC=C(C=C1)C(=O)NC2=C3C=CNC3=NC=C2)N
Summary of the method: as §1

[15] = compound: C[C@H](Nc1ncnc2nc[nH]c12)c1cc2cccc(Cl)c2c(=O)n1-c1ccccc1 [duvelisib]
Summary of the method: as §1

[16] = compound: Cc1cc(Nc2cc(CN3CCOCC3)c3nc(C)c(Cc4ccc(Cl)cc4F)n3n2)n[nH]1 [gandotinib]
Summary of the method: as §1

[17] = compound: Cc1cc(Nc2cc(N3CCN(C)CC3)nc(Sc3ccc(NC(=O)C4CC4)cc3)n2)n[nH]1 [tozasertib]
Summary of the method: as §1

[18] = compound: Cc1cc(SCc2sc(-c3ccc(C(F)(F)F)cc3)nc2C)ccc1OCC(=O)O
Summary of the method: as §1

[19] = compound: Cc1ccc(-n2nc(C(C)(C)C)cc2NC(=O)Nc2ccc(OCCN3CCOCC3)c3ccccc23)cc1 [doramapimod]
Summary of the method: as §1

[20] = compound: Cc1ccc(C(=O)N(CCCN)[C@@H](c2nc3cc(Cl)ccc3c(=O)n2Cc2ccccc2)C(C)C)cc1 [ispinesib]
Summary of the method: as §1

Measured: log2 fold change

EIF4G1 isoform 8 (UniProt Q04637)
inactive: [1] 0.01 | [2] 0.067 | [3] -0.121 | [4] 0.09 | [5] -0.007 | [6] -0.003 | [7] -0.114 | [8] -0.369 | [9] -0.073 | [10] -0.27 | [11] -0.21 | [12] -0.314 | [13] -0.206 | [14] 0.109 | [15] -0.1 | [16] -0.032 | [17] 0.008 | [18] 0.149 | [19] 0.032 | [20] -0.324

EDC4 (UniProt Q6P2E9)
UniProt Q6P2E9, sequence (Q6P2E9 whole entry, looked up): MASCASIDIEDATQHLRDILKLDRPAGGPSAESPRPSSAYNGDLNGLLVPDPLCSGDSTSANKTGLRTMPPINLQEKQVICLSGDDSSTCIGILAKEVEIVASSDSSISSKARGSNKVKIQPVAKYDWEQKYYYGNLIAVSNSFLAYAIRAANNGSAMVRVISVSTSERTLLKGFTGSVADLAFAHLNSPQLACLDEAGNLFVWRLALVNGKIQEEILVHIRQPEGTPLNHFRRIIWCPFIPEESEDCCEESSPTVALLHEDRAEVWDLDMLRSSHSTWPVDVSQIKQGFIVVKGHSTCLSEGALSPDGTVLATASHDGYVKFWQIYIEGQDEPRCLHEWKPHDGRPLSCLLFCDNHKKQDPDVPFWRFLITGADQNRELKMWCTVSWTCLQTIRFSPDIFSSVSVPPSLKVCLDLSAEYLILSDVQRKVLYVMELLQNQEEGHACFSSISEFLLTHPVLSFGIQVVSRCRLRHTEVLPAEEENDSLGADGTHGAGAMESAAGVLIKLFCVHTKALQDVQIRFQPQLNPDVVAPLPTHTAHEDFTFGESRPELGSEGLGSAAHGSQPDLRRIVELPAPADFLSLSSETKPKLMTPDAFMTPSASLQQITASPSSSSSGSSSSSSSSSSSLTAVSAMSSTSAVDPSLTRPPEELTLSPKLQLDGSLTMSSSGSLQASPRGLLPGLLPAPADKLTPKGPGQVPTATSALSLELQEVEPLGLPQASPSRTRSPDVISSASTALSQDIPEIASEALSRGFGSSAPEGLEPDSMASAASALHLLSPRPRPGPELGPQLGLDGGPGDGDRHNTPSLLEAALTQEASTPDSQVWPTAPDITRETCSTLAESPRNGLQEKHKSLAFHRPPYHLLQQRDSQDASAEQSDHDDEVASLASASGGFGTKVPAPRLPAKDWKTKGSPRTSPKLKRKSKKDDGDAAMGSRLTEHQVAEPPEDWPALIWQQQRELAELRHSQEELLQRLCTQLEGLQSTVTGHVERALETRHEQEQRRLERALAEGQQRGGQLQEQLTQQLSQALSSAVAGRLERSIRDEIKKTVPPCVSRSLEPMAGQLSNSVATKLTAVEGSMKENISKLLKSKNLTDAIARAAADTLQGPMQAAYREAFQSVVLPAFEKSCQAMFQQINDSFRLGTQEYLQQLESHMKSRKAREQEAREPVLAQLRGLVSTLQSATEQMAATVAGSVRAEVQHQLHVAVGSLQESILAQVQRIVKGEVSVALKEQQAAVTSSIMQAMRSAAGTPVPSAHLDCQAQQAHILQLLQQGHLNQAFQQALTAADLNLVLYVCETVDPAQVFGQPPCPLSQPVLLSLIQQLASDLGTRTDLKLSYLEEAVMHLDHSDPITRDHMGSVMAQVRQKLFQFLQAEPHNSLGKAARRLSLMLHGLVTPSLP
inactive: [1] 0.018 | [2] 0.106 | [3] 0.001 | [4] 0.044 | [5] -0.028 | [6] 0.062 | [7] -0.004 | [8] 0 | [9] 0.007 | [10] 0.006 | [11] -0.064 | [12] 0.179 | [13] 0.003 | [14] -0.092 | [15] 0.003 | [16] -0.18 | [17] 0.061 | [18] 0.033 | [19] 0.005 | [20] -0.031

EXOC8 (UniProt Q8IYI6)
inactive: [1] 0.005 | [2] -0.044 | [3] 0.056 | [4] -0.072 | [5] 0.014 | [6] 0.038 | [7] -0.047 | [8] -0.003 | [9] -0.054 | [10] -0.156 | [11] -0.062 | [13] 0.109 | [14] 0.053 | [15] 0.004 | [16] -0.203 | [17] 0.048 | [18] 0.063 | [19] 0.007
active: [12] -0.32 | [20] -0.364

EEA1 (UniProt Q15075)
UniProt Q15075, sequence (Q15075 whole entry, looked up): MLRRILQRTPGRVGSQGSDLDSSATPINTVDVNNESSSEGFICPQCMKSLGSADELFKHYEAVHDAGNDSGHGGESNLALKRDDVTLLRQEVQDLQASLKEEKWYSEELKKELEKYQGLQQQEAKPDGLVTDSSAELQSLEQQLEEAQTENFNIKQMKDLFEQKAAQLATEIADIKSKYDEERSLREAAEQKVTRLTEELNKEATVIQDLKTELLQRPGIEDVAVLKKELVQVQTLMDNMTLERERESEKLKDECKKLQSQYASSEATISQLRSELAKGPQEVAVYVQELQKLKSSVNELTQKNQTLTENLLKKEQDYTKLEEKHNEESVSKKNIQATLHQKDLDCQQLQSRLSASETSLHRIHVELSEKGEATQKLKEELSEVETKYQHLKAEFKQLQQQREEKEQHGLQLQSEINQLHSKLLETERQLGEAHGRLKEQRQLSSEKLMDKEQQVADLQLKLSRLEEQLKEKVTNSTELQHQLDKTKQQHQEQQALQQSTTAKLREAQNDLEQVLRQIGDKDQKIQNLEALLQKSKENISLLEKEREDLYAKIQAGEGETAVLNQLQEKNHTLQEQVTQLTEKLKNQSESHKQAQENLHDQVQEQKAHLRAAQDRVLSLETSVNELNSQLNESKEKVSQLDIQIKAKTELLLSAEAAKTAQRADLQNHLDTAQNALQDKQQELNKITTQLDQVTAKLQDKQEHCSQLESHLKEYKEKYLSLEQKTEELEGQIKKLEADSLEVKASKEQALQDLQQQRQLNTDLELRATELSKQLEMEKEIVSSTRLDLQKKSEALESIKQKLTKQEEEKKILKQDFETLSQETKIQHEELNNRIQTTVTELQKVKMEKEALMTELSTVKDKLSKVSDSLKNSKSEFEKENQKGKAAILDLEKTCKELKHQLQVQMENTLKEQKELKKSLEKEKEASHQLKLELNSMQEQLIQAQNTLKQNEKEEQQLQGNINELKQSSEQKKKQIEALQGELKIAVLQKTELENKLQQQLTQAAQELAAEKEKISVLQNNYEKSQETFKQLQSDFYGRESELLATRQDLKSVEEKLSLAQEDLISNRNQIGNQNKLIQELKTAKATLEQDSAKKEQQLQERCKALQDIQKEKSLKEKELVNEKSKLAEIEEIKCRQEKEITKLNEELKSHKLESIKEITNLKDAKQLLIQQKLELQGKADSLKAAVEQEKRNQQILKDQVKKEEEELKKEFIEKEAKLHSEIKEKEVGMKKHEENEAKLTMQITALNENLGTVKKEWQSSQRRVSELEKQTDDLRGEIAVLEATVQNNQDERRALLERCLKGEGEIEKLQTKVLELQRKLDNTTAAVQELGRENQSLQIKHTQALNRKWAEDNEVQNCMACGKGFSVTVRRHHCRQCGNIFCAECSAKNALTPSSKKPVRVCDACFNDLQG
inactive: [1] 0.041 | [2] -0.012 | [3] -0.028 | [4] 0.017 | [5] -0.031 | [6] 0.002 | [7] 0.007 | [8] 0.036 | [9] 0.021 | [10] 0 | [11] -0.007 | [12] -0.007 | [13] -0.014 | [14] -0.046 | [15] 0.006 | [16] 0.02 | [17] -0.012 | [18] -0.04 | [19] 0.002
active: [20] -0.22

DNAJC1 (UniProt Q96KC8)
inactive: [1] -0.023 | [2] -0.138 | [3] -0.039 | [4] -0.064 | [5] 0.001 | [6] -0.17 | [7] 0.008 | [8] 0.022 | [9] -0.078 | [10] 0.017 | [11] -0.021 | [12] -0.148 | [13] 0.009 | [14] 0.023 | [15] 0.027 | [16] -0.094 | [17] -0.035 | [18] 0.009 | [19] 0.002
active: [20] -0.356

DCUN1D1 (UniProt Q96GG9)
UniProt Q96GG9, sequence (Q96GG9 whole entry, looked up): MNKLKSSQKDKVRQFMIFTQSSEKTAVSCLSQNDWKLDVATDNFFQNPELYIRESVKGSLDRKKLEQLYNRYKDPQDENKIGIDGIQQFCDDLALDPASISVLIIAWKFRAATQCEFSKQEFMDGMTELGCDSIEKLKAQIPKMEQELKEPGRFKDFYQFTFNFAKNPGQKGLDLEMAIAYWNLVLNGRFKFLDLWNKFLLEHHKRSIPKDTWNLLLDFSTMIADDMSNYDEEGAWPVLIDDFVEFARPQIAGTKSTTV
inactive: [1] 0.065 | [2] -0.003 | [3] 0.015 | [4] -0.062 | [5] 0.008 | [6] -0.021 | [7] 0.004 | [8] 0.031 | [9] 0.019 | [10] 0.015 | [11] -0.027 | [12] -0.061 | [13] -0.047 | [14] -0.067 | [15] 0.004 | [16] -0.059 | [17] -0.004 | [18] 0.002 | [19] -0.053 | [20] 0.036

EIF2S3 (UniProt P41091)
inactive: [1] -0.028 | [2] 0.119 | [3] 0 | [4] 0.07 | [5] -0.068 | [6] 0.002 | [7] -0.033 | [8] -0.07 | [9] 0.004 | [10] -0.027 | [11] -0.071 | [12] -0.014 | [14] 0.053 | [15] -0.037 | [16] 0.077 | [17] -0.031 | [18] 0.014 | [19] 0.038 | [20] -0.088
active: [13] -0.219

DTNBP1 (UniProt Q96EV8)
inactive: [1] -0.033 | [2] -0.115 | [3] -0.009 | [4] -0.068 | [5] -0.003 | [6] 0.004 | [7] 0.018 | [8] 0.044 | [9] -0.041 | [10] 0.073 | [11] 0.093 | [12] 0 | [13] 0.079 | [14] -0.014 | [15] -0.012 | [16] -0.104 | [17] -0.034 | [18] 0.022 | [19] -0.009 | [20] -0.073

EPHX2 (UniProt P34913)
inactive: [1] -0.019 | [2] -0.096 | [3] -0.017 | [4] -0.089 | [5] -0.053 | [6] -0.009 | [7] 0 | [8] 0.055 | [9] -0.041 | [10] 0.062 | [11] 0.036 | [12] 0.169 | [13] 0.194 | [14] -0.019 | [15] 0.029 | [16] -0.018 | [17] 0.144 | [18] -0.032 | [19] -0.016 | [20] -0.01

DNAJB1 (UniProt P25685)
UniProt P25685, sequence (P25685 whole entry, looked up): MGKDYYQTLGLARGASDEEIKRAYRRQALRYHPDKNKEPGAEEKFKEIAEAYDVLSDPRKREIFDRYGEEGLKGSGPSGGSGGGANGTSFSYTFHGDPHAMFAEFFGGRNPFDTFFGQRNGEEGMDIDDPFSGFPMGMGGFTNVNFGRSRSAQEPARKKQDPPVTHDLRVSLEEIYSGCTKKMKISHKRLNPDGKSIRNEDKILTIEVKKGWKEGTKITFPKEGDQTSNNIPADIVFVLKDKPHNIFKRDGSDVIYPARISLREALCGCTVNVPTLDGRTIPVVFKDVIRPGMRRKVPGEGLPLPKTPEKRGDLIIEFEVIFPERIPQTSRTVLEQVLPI
inactive: [1] 0.07 | [2] -0.013 | [3] 0.007 | [4] -0.032 | [5] -0.063 | [6] 0.046 | [7] 0.06 | [8] 0.003 | [9] -0.032 | [10] 0.005 | [11] -0.004 | [12] -0.004 | [13] 0.084 | [14] 0 | [15] 0.045 | [16] -0.041 | [17] -0.001 | [18] 0.059 | [19] -0.018 | [20] 0.019

DDX4 (UniProt Q9NQI0)
UniProt Q9NQI0, sequence (Q9NQI0 whole entry, looked up): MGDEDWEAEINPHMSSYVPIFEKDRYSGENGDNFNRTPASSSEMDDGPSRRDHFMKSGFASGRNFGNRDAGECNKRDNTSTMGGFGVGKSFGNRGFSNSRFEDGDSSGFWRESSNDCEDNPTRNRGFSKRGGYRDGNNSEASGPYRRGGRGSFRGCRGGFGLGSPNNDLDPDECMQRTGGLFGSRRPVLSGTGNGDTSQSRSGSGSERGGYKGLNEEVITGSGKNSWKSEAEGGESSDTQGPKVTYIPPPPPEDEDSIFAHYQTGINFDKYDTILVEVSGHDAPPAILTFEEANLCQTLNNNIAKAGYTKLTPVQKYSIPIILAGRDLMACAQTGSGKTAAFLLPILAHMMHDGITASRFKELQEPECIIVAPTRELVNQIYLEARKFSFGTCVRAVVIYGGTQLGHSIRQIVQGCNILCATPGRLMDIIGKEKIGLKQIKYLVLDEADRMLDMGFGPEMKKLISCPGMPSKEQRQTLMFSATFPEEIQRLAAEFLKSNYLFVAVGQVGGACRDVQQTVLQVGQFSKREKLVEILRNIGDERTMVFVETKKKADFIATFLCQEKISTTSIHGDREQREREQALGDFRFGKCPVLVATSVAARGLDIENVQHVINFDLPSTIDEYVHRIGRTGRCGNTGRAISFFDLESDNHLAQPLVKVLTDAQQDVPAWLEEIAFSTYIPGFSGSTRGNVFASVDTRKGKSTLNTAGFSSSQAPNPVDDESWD
inactive: [1] -0.474 | [2] 0.186 | [3] 0.004 | [4] 0.42 | [5] 0.172 | [6] 0.368 | [7] 0.048 | [8] -0.715 | [9] -0.399 | [10] 0.17 | [11] 0 | [12] 0.018 | [13] 0.013 | [14] 0.544 | [15] 0.265 | [16] 0.112 | [17] -0.042 | [18] -0.232 | [19] -0.021 | [20] -0.529

DUS3L (UniProt Q96G46)
UniProt Q96G46, sequence (Q96G46 whole entry, looked up): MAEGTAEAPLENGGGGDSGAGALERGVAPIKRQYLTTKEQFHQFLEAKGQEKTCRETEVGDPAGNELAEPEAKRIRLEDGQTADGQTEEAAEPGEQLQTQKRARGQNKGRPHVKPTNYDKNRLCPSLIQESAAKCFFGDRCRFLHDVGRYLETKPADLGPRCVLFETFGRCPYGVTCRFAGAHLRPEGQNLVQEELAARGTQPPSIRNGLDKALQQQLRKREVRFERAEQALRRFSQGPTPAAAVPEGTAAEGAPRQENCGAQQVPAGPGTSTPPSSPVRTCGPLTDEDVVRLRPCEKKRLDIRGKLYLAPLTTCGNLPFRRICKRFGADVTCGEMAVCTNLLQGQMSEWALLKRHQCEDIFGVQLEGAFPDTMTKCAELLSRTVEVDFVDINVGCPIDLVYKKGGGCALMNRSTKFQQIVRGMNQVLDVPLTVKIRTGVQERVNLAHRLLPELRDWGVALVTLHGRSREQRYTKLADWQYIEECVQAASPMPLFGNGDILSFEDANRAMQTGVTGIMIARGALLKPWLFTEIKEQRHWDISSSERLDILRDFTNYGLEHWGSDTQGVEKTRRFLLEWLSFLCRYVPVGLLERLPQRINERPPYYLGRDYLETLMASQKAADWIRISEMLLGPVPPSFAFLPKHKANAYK
inactive: [1] 0.069 | [2] 0.018 | [3] 0.001 | [4] 0.011 | [5] -0.071 | [6] 0.01 | [7] 0.02 | [8] 0.035 | [9] -0.037 | [10] -0.181 | [11] -0.015 | [12] 0.112 | [13] 0.019 | [14] -0.075 | [15] -0.005 | [16] -0.027 | [17] 0.043 | [18] 0.022 | [19] 0.033 | [20] 0

EED, A0A5F9ZI63
inactive: [1] 0.008 | [2] 0.115 | [3] -0.01 | [4] 0.08 | [5] -0.097 | [6] 0.032 | [7] 0.006 | [8] 0.018 | [9] 0.091 | [10] -0.163 | [11] -0.074 | [12] 0.045 | [13] -0.047 | [14] 0.007 | [15] 0.014 | [16] 0.07 | [17] -0.016 | [18] -0.013 | [19] 0.028 | [20] 0.019

DHX16 (UniProt O60231)
inactive: [1] 0.008 | [2] 0.096 | [3] 0.023 | [4] -0.03 | [5] -0.079 | [6] 0.028 | [7] 0.043 | [8] 0.04 | [9] 0.02 | [10] -0.012 | [11] 0.023 | [12] -0.013 | [13] 0.182 | [14] -0.03 | [15] -0.013 | [16] -0.06 | [17] -0.02 | [18] 0.053 | [19] -0.018 | [20] -0.01

CUEDC2 (UniProt Q9H467)
UniProt Q9H467, sequence (Q9H467 whole entry, looked up): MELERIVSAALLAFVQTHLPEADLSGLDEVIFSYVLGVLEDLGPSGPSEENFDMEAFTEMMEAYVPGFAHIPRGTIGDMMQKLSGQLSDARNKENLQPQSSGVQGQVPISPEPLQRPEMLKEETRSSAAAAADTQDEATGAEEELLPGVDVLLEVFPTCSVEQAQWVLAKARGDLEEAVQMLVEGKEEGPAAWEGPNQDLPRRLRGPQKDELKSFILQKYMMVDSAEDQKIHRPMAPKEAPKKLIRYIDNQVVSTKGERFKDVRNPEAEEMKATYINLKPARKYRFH
inactive: [1] 0.233 | [2] 0.018 | [3] 0 | [4] 0.005 | [5] -0.035 | [6] -0.018 | [7] 0.168 | [8] 0.023 | [9] -0.035 | [10] 0.014 | [11] 0.028 | [12] -0.029 | [13] 0.026 | [14] -0.113 | [15] 0.048 | [16] -0.017 | [17] 0.109 | [18] 0.012 | [19] -0.087 | [20] 0.024

FAM118A (UniProt Q9NWS6)
inactive: [1] 0.213 | [2] -0.15 | [3] 0.032 | [4] -0.323 | [5] 0.383 | [6] 0.023 | [7] 0.022 | [8] -0.044 | [9] 0 | [10] 0.207 | [11] -0.028 | [12] -0.112 | [13] 0.044 | [14] 0.036 | [15] -0.006 | [16] -0.44 | [17] -0.088 | [18] 0.097 | [19] -0.02 | [20] 0.034
